Experimental data: PubChem BioAssay AID1376 (SRMLSC, 2008)
Screen size: about 220,000 compounds; about 530 (0.24%) were called active. The sample holds actives, similar compounds and a random draw of the others, so the mix is not that of the screen. Measured potencies and affinities stand elsewhere. A number with no mark means an inactive call. Rule as the data show it: active = inhibition above about 13%; inconclusive = no clear call, values can overlap the other calls; inactive = below that.

molecular target: Bifunctional protein GlmU (Mycobacterium tuberculosis (strain ATCC 25618 / H37Rv)) (UniProt P9WMN3); experiment: inhibition of mycobacterial GlmU enzyme – biochemical, glucosamine-1-phosphate acetyltransferase (AID 1376);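 also: 0% = complete reaction with vehicle and 100% = reaction without substrate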; settings: M. tuberculosis GlmU acetyltransferase enzyme assay; hits give high values;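 tested at 30 µM in the primary screen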
Sequence (P9WMN3 whole entry, looked up): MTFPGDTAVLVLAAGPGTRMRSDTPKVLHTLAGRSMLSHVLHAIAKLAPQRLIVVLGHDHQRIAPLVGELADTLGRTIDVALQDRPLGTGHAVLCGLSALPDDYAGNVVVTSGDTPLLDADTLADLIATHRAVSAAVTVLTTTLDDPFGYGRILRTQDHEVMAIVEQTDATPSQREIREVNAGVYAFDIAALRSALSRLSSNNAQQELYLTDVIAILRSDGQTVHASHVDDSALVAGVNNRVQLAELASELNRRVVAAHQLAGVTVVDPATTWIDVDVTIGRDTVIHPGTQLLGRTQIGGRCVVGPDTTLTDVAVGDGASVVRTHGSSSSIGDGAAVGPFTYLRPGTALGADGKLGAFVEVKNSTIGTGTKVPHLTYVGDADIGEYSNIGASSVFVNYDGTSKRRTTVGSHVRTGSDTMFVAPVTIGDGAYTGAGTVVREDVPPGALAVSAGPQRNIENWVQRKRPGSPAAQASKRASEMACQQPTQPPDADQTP

Compared with `CC(=O)c1ccc(NC(=S)NC(=O)c2c(Cl)c(C)nn2C)cc1`, `CCOC(=O)c1ccc(NC(=S)N2CCC(C(N)=O)CC2)cc1` is higher in inhibition: 5.85% for the first, 6.36% for the second.

Going from `Cc1ccc(O)c(CCc2ccccc2)n1` to `Cc1ccc(O)c(CC(C)C)n1`, the inhibition rises from -3.57% to 6.41%.

First: COc1ccccc1NC(=O)Cn1c(CN2CCCCC2)nc2ccccc2c1=O
Second: O=C(CSc1nc2ccccc2n1CCc1ccccc1)N1CCOCC1
The inhibition of the first is higher: 0.52% for the first, -3.44% for the second.

First: O=C(NC1(C(F)(F)F)NC(=O)N(c2ccc(F)cc2)C1=O)c1cccs1 (stereo not given)
Second: CC(C)(C)c1ccc(Oc2ccc(NC(=O)c3cccs3)cn2)cc1
The inhibition of the first is higher: -0.58% for the first, -0.97% for the second.

Going from `Cc1sc2nc(SCC(=O)NCCO)n(C)c(=O)c2c1C` to `CCOC(=O)CSc1nc2sc(C)c(C)c2c(=O)n1C`, the inhibition rises from 3.09% to 3.47%.

First: Cc1c(C(=O)NCc2cccnc2)sc2ncn(CC(=O)N3CCCCC3C)c(=O)c12 (stereo not given)
Second: CC1CCCCN1CCNC(=O)CN1C(=O)COc2ccccc21 (stereo not given)
The inhibition of the first is lower: -7.32% for the first, -1.43% for the second.

First: Cc1nc(NC(=O)C2CC2)sc1C
Second: CCCCC(=O)Nc1nc(C)c(C(C)=O)s1
The inhibition of the first is higher: -0.38% for the first, -1.28% for the second.

Compared with `CCC(=O)N(Cc1cc2cc(C)c(C)cc2[nH]c1=O)C1CCCCC1`, `CC(=O)N1CCC(=NNC(=O)CSc2cc(C)c(Br)cc2C)CC1` is higher in inhibition: -7.37% for the first, -1.13% for the second.

Compared with `CC(=O)n1cc(/C=N/NC(N)=S)c2ccccc21`, `Cc1ccccc1/C=N/NC(=O)Cc1ccc(Cl)cc1` is higher in inhibition: -6.26% for the first, 0.8% for the second.

Going from `CSCC[C@H](NC(=O)OC(C)(C)C)C(=O)N/N=C/c1ccc2nccnc2c1` to `CC(=O)NC(CCS(C)(=O)=O)C(=O)Nc1ccc(Oc2ccccc2)cc1` (stereo not given), the inhibition rises from -6.4% to -3.46%.

First: CSc1ccccc1C(=O)C1CCCN(Cc2ccn[nH]2)C1 (stereo not given)
Second: CC1CCN(c2ncnc3ccccc23)CC1
The inhibition of the first is higher: 10.5% for the first, 2.04% for the second.

Compared with `O=C(c1cc2cc(Cl)cc(Cl)c2oc1=O)N1CCOCC1`, `Oc1c(Cl)cc(Cl)cc1C=Nc1ccc(Br)cc1` is higher in inhibition: -1.07% for the first, 5.27% for the second.

Going from `CCc1ccc(NS(=O)(=O)c2ccc3[nH]cc(C(=O)N(C)Cc4ccco4)c(=O)c3c2)cc1` to `CN(Cc1ccco1)C(=O)c1c[nH]c2ccc(S(=O)(=O)Nc3ccc4c(c3)OCCO4)cc2c1=O`, the inhibition rises from 1.75% to 3.32%.

Compared with `COc1cccc(C2=NOC(C(=O)Nc3cc(OC)c(OC)c(OC)c3)C2)c1` (stereo not given), `COc1cc(NC(=O)c2cc3nc(-c4ccccc4)cc(-c4ccccc4)n3n2)cc(OC)c1OC` is lower in inhibition: -0.12% for the first, -2.98% for the second.

First: CCOc1ncccc1C(=O)Nc1nnc(C2CC2)s1
Second: COc1ccc(C(=O)Nc2nc3ccccc3s2)cc1OC
The inhibition of the first is higher: 8.29% for the first, 1.41% for the second.

Compared with `CCn1c(SCC(=O)c2ccc(Cl)cc2)nnc1-c1cccs1`, `COc1ccc(-c2nnc(SCC(=O)NCc3ccco3)n2C)cc1` is higher in inhibition: -2.46% for the first, 3.67% for the second.

Compared with `CN(CC(=O)Nc1cccc(F)c1)C(=O)CCCc1cccs1`, `COCCCNC(=O)C1CCN(C(=O)c2cc3sccc3n2Cc2ccc(F)cc2)CC1` is higher in inhibition: -1.08% for the first, 1.5% for the second.

First: COC(C[C@H]1O[C@@H]1C(=O)[C@H](C)OCc1ccccc1)OC
Second: COC(C[C@@H]1O[C@@H]1C(=O)[C@H](C)OCc1ccccc1)OC
The inhibition of the first is higher: 5.93% for the first, -0.47% for the second.

Going from `COC(=O)C1C(=O)c2c(C)noc2CC1(C)C` (stereo not given) to `Cc1ccc(N=CC2=C(O)CC(C)(C)CC2=O)nc1`, the inhibition falls from 7.63% to 0.57%.

Going from `COc1ccc(C)cc1-n1nnnc1SCC(=O)Nc1cc(C)on1` to `Cc1cc(NC(=O)c2cc(-c3ccc(C)s3)nc3ccccc23)no1`, the inhibition falls from 4.65% to 2.43%.

First: Cc1cc(C)c2nc(SCCc3ccccc3)nc(C)c2c1
Second: Cc1ccc(N(CC(=O)N/N=C/c2cc(C)n(-c3ccccc3)c2C)S(C)(=O)=O)c(C)c1
The inhibition of the first is higher: 6.08% for the first, 1.57% for the second.

Going from `Cc1cc(=O)oc2cc(OCC#N)ccc12` to `C=C(Cl)COc1ccc2c(C)cc(=O)oc2c1`, the inhibition falls from -3.06% to -5.17%.

First: COc1ccc(/C=C/C(=O)NNc2cc(=O)n(C)c(=O)n2C)cc1OC
Second: COc1cc(NC(=O)Nc2ccc(Cl)c(Cl)c2)c(C(=O)O)cc1OC
The inhibition of the first is higher: 3.78% for the first, 0.76% for the second.

Compared with `COc1ccc(C/C(C)=N/NC(=S)Nc2ccccc2F)cc1`, `O=C(COc1ccc(Cc2ccccc2)cc1)c1ccc(F)cc1` is lower in inhibition: -0.55% for the first, -3.15% for the second.

First: O=C(CSc1nc2ccccc2n1CCc1ccccc1)NC1CC1
Second: CC1CC(=S)Nc2ccccc2N1C(=O)Nc1ccccc1 (stereo not given)
The inhibition of the first is lower: 0.08% for the first, 1.98% for the second.

Compared with `O=C1S/C(=C\c2ccc(Cl)cc2)C(=O)N1CCn1cnnn1`, `Cc1cccc(N2C(=O)C(O)=C(C(=O)c3cccs3)C2c2ccc(Cl)cc2)n1` (stereo not given) is higher in inhibition: -3.11% for the first, 3.09% for the second.

First: O=C(NCc1ccc(F)cc1)c1ccc(CS(=O)(=O)Cc2ccc(F)cc2)o1
Second: Cc1ccc(N2C(=O)C(Cc3ccc(O)cc3)NC2=S)cc1C (stereo not given)
The inhibition of the first is higher: 0.32% for the first, -4.47% for the second.

Compared with `O=[N+]([O-])c1cc(CN(CCO)CCO)ccc1O`, `O=C1OCc2cccc([N+](=O)[O-])c21` is higher in inhibition: 1.38% for the first, 7.84% for the second.

Compared with `CC(NCC(O)COCc1ccc(Cl)cc1)c1ccccc1` (stereo not given), `COc1ccc(C(CNC(=O)COc2ccccc2-c2ccccc2)N2CCOCC2)cc1` (stereo not given) is lower in inhibition: -4.31% for the first, -8.37% for the second.

Going from `O=c1oc2ccccc2c(Nc2cccc(O)c2)c1[N+](=O)[O-]` to `O=c1oc2ccccc2c(Nc2ccccc2)c1[N+](=O)[O-]`, the inhibition falls from 1.89% to 0.42%.

Compared with `COC(=O)/C(C(C)=O)=C(/C=C/C=C/N(C)C)N(C)C`, `CC(=O)NC(CCS(C)(=O)=O)C(=O)Nc1ccccc1` (stereo not given) is lower in inhibition: 6.24% for the first, 2.39% for the second.

First: CCOC(=O)C1(Cc2ccc(Cl)cc2)CCN(C(=O)C2CCCO2)CC1 (stereo not given)
Second: N#Cc1c2c(c(NCCN3CCOCC3)n3c1nc1ccccc13)CCCC2
The inhibition of the first is lower: 1.7% for the first, 6.82% for the second.

First: CC1=C(C#N)c2nc(N)c(C#N)c(C)c2/C1=C\c1ccc(C)cc1
Second: CC1=C(C#N)c2nc(N)c(C#N)c(C)c2/C1=C\c1ccc(OCC(=O)O)c(Cl)c1
The inhibition of the first is lower: 2.53% for the first, 4.55% for the second.

Going from `CC(C)(C)N1CC(C(=O)O)CC1=O` (stereo not given) to `CC(C)CN(C(=O)CSc1nnc2c(Cl)cc(C(F)(F)F)cn12)C1CCS(=O)(=O)C1` (stereo not given), the inhibition rises from 6.47% to 52.2%.

Going from `O=[N+]([O-])c1cccc(/C=N/n2c(COc3ccccc3)n[nH]c2=S)c1` to `O=C1c2cccc([N+](=O)[O-])c2C(=O)N1c1ccccc1`, the inhibition falls from 9.99% to 1.03%.

First: CC1(C)CC(=O)C(/C=N/c2ccccn2)=C(O)C1
Second: CCOC(=O)c1ccc(NC2c3ccccc3C(=O)N2c2cccnc2)cc1 (stereo not given)
The inhibition of the first is lower: 0.36% for the first, 1.04% for the second.

Compared with `CCCc1c(C)c(C#N)c2nc3ccccc3n2c1NCCCN1CCOCC1`, `CCCC1=C(C(=O)OCC)C(c2ccco2)C(C#N)=C(N)O1` (stereo not given) is lower in inhibition: 11.7% for the first, 0.05% for the second.

Compared with `O=C(OCC1O[C@@H](OC(=O)c2cc(O)c(O)c(O)c2)[C@@H](OC(=O)c2cc(O)c(O)c(O)c2)[C@@H](OC(=O)c2cc(O)c(O)c(O)c2)[C@@H]1OC(=O)c1cc(O)c(O)c(O)c1)c1cc(O)c(O)c(O)c1` (stereo not given in full), `O=C(Nc1cccc(O)c1)c1cc2nc(-c3ccccc3)cc(-c3ccccc3)n2n1` is lower in inhibition: 7.78% for the first, 1.52% for the second.

Going from `CC1CCN(c2nnc(-c3ccccc3)c3ccccc23)CC1` to `Cc1sc2nc(CN3CCC(C)CC3)nc(Cl)c2c1C`, the inhibition falls from 0.97% to -6.88%.

In the case of `C/C(=N\O)c1cc(Cl)cc(Cl)c1O`, the inhibition is reported as -5.49%.

`Cc1ccc(O)c(CO)n1` was tested, and the inhibition was 15% (active).
With `CCOC(=O)CNC(=O)CSc1nc2sc(C)c(C)c2c(=O)n1C` the inhibition was 15% (active).
With `Cc1nc(NC(=O)CCCC(=O)Nc2nc(C)c(C)s2)sc1C` the inhibition was 13.9% (active).
With `Cc1ccccc1NS(=O)(=O)c1ccc2[nH]cc(C(=O)N(C)Cc3ccco3)c(=O)c2c1` the inhibition was 29.4% (active).
In the case of `COC(C[C@@H]1O[C@@H]1C(=O)[C@@H](C)OCc1ccccc1)OC`, the inhibition is reported as 14.7% (active).
For `C#CCOc1ccc2c(C)cc(=O)oc2c1`, the inhibition was 13.2% (active).
For `O=C(CSc1nc2ccccc2n1CCc1ccccc1)c1ccc(O)c(O)c1`, the inhibition was 23.3% (active).
For `O=c1oc2ccccc2c(Nc2ccc(O)cc2)c1[N+](=O)[O-]`, the inhibition was 13.3% (active).
In the case of `COc1ccc(NC(=O)C(CCS(C)(=O)=O)NC(C)=O)cc1` (stereo not given), the inhibition is reported as 18.3% (active).
In the case of `O=C1CC(=O)c2c1cccc2[N+](=O)[O-]`, the inhibition is reported as 17% (active).
With `CC1(C)CC(=O)C(C=Nc2ccc(Cl)cn2)=C(O)C1` the inhibition was 13.9% (active).
`N#Cc1c2c(c(NCCCN3CCOCC3)n3c1nc1ccccc13)CCC2` was tested, and the inhibition was 13.8% (active).
For `O=C(O)C[C@@H]1C(=O)O[C@@H]2C(COC(=O)c3cc(O)c(O)c(O)c3)O[C@@H](OC(=O)c3cc(O)c(O)c(O)c3)[C@@H](OC(=O)c3cc(O)c(O)c4c3[C@H]1[C@H](O)C(=O)O4)[C@H]2OC(=O)c1cc(O)c(O)c(O)c1` (stereo not given in full), the inhibition was 67.3% (active).
`CC1CCN(c2nncc3ccccc23)CC1` was tested, and the inhibition was 31.2% (active).
In the case of `Oc1c(Cl)cc(Cl)cc1Sc1cc(Cl)cc(Cl)c1O`, the inhibition is reported as 13.1% (active).
In the case of `COc1ccc(NC(=O)c2cc3nc(-c4ccccc4)cc(-c4ccccc4)n3n2)c(OC)c1`, the inhibition is reported as 20.8% (active).
